According to PubChem BioAssay (NCATS):
Inconclusive results are not listed. Entries that show only a call come without a potency. Activity calls are given as the source filed them. Unless noted, calls follow the shape of the dose curve; as a rule, active = well fitted curve in the direction sought with a large enough effect; inconclusive = small, poorly fitted or top-dose-only effect, or another doubt; inactive = no such curve, though single readings can be large; an effect the other way counts as inactive or inconclusive.

Columns and labels:
[1] = AP1 Signaling Pathway (AID 357; active = well fitted curve in either direction with a large enough effect, not every such curve was filed as active;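 also: ME-180 reporter cells stimulated with EGF at its EC50 level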)
In short: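 Titration-series screen for positive or negative modulators of EC50 EGF-induced signaling in ME-180 cells carrying an AP-1-driven beta-lactamase reporter. After 5 hours at 37 degrees Celsius, CCF4 460nm/530nm emission ratio gave %Activity; AC50 values derived.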

[2] = NFAT Signaling Pathway (AID 444; active = well fitted curve in either direction with a large enough effect, not every such curve was filed as active;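 also: carbachol stimulus at about its EC50 of 1 µM final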); conditions: Jurkat NFAT-bla M1, carbachol, beta-lactamase ratio, 5 h; at 17.2 µM (top of the series) unless noted
In short: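 Read-out: CCF4 FRET ratio (460 nm/530 nm) after 1 h RT dye loading, used for %activity and AC50 from titration series. Cells: Jurkat NFAT-β-lactamase/M1 line, treated with compound plus 1 uM carbachol for 5 h, 37 °C.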

[3] = Stat Signaling Pathway (AID 446; active = well fitted curve in either direction with a large enough effect, not every such curve was filed as active;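 also: ME-180 cervical cancer cells given 40 pM IL-6 alongside compound; SIE-controlled beta-lactamase reporter measured as 460/530 nm FRET emission ratio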)
In short: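 Reporter line: ME-180 cervical carcinoma, SIE-beta-lactamase. Treatment: compound with 40 pM IL-6, 5 hrs, 37 C, in low-serum OPTI-MEM with 10 mM HEPES pH 7.3. Detection: 460/530 nm fluorescence.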

[4] = target: Mitogen-activated protein kinase 10 (Mus musculus) (UniProt Q61831); experiment: JNK3 AlphaScreen Assay (AID 530; active = well fitted curve in either direction with a large enough effect, not every such curve was filed as active;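 also: kinase came from lysate of stimulated human HepG2 cells; signal reports phosphorylation of biotinylated GST-cJun 1-79 at Ser73 with 10 µM ATP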)
In short: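 Room-temperature AlphaScreen kinase assay; pre-activated HepG2 lysate as JNK3 source, biotin-GST-cJun(1-79) substrate, 10 uM ATP, compound 15 min preincubation.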

[5] = target: 3',5'-cyclic-AMP phosphodiesterase 4B (Homo sapiens) (UniProt Q07343); experiment: qHTS Assay for Inhibitors of PDE-IV (AID 607; active = well fitted activation curve with a large enough effect in the main read-out, with a control signal flat, not every such curve was filed as active)
In short: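 Cell-based read-out of cAMP via a modified cyclic nucleotide-gated channel and membrane potential dye (535/590 nm) in HEK293 cells expressing PDE4 endogenously. Compounds tested up to 22.9 uM final; 100 uM RO 20-1724 reference.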

[6] = qHTS Assay for Lipid Storage Modulators (AID 1519; calls by dose curve); conditions: Drosophila S3 cells, BODIPY lipid droplet/cell ratio, laser cytometry, cells loaded with oleic acid; for activity change, negative = inhibition: at 25.7 µM (top of the series)
In short: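 Cells seeded at 5,000 per well were treated with compounds over a concentration series and loaded with oleic acid (400 uM, as added). Lipid droplet fluorescence (488 nm excitation, 500-530 nm channel) was read by laser-scanning cytometry and normalized to 20 uM Triacsin C.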

[7] = target: Ubiquitin carboxyl-terminal hydrolase 1 (Homo sapiens) (UniProt O94782); experiment: Inhibitors of USP1/UAF1: Pilot qHTS (AID 504865);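 also: rhodamine fluorescence freed from ubiquitin-rhodamine substrate followed over time; top concentration of the series differs between compounds; nearly all actives have a fitted effect of over 35% in size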
In short: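 1nM USP1/UAF1 + cpd, 15 min RT; start w/ Ub-Rho 150nM final; kinetic FL 480/540 nm, 6 reads q60 s. Buffer 50mM HEPES pH 7.8, 0.5mM EDTA, 1mM TCEP, 0.01% Tween-20, 0.1 mg/ml BSA.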

[8] = target: Luciferin 4-monooxygenase (Photinus pyralis) (UniProt P08659); experiment: Biochemical firefly luciferase enzyme assay for NPC (AID 624030);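 also: purified P. pyralis luciferase at 10 nM with luciferin and ATP substrate; nearly all actives have a fitted effect of over 70% in size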
In short: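 Direct inhibition of firefly luciferase enzyme (10 nM final, 50 mM Tris Acetate) assessed by luminescence within 5 minutes. Percent activity scaled between DMSO and PTC124 positive control, with concentration-effect curves classified by fit quality and response.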

[9] = S16 Schwann cell viability assay (CellTiter-Glo assay) (AID 624031);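 also: cellular ATP luminescence as a viability measure; nearly all actives have a fitted effect of over 70% in size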
In short: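 Untransfected S16 rat Schwann cells; compound 24 h, 37 °C/5% CO2; CellTiter-Glo ATP luminescence. % activity vs no-cell wells and DMSO controls (0%); concentration-effect curves classed by r2, response magnitude, activity.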

[10] = qHTS profiling for inhibitors of Plasmodium falciparum proliferation (AID 504749); also: nearly all actives have a fitted effect of over 60% in size; conditions: P. falciparum in erythrocytes, SYBR Green DNA, 72 h, at 12.8 µM (top of the series)
In short: (§1)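 Three-day growth assay of blood-stage parasites in erythrocytes (0.3% parasitemia, 2.5% hematocrit) at 37 C, 5% CO2, quantified by SYBR Green DNA staining after overnight detergent lysis.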

C2A = experiment: as above; conditions: P. falciparum in erythrocytes, SYBR Green DNA, 72 h; series mostly up to 12.8 µM
In short: as §1

CP191 = experiment: as above; conditions: P. falciparum in erythrocytes, SYBR Green DNA, 72 h; series mostly up to 12.8 µM
In short: as §1

CP247 = experiment: as above; conditions: P. falciparum in erythrocytes, SYBR Green DNA, 72 h; series mostly up to 12.8 µM
In short: as §1

CP250 = experiment: as above; conditions: P. falciparum in erythrocytes, SYBR Green DNA, 72 h; series mostly up to 12.8 µM
In short: as §1

CP256 = experiment: as above; conditions: P. falciparum in erythrocytes, SYBR Green DNA, 72 h; series mostly up to 12.8 µM
In short: as §1

FAB9 = experiment: as above; conditions: P. falciparum in erythrocytes, SYBR Green DNA, 72 h; series mostly up to 12.8 µM
In short: as §1

JCK = experiment: as above; conditions: P. falciparum in erythrocytes, SYBR Green DNA, 72 h; series mostly up to 12.8 µM
In short: as §1

PC49 = experiment: as above; conditions: P. falciparum in erythrocytes, SYBR Green DNA, 72 h; series mostly up to 12.8 µM
In short: as §1

[11] = target: Glucocorticoid receptor (Homo sapiens) (UniProt P04150); experiment: GR-EFC Redistribution (AID 451; calls by dose curve; also: potency is read from the fitted curve at half-maximal effect); conditions: CHO-K1 GR-EFC translocation, beta-gal luminescence, 2 h
In short: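 Translocation of GR-ED fusion to nuclear EA restores b-gal, read by luminescence after 1 h room-temperature detection. Engineered CHO-K1 biosensor cells, 1,000/well, exposed 2 h at 37 C to titrations up to 46 uM final.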

[12] = measured here: cell count channel max response
[13] = measured here: lipid channel max response

Chain of 3',5'-cyclic-AMP phosphodiesterase 4B (Homo sapiens) (Q07343 whole entry, looked up): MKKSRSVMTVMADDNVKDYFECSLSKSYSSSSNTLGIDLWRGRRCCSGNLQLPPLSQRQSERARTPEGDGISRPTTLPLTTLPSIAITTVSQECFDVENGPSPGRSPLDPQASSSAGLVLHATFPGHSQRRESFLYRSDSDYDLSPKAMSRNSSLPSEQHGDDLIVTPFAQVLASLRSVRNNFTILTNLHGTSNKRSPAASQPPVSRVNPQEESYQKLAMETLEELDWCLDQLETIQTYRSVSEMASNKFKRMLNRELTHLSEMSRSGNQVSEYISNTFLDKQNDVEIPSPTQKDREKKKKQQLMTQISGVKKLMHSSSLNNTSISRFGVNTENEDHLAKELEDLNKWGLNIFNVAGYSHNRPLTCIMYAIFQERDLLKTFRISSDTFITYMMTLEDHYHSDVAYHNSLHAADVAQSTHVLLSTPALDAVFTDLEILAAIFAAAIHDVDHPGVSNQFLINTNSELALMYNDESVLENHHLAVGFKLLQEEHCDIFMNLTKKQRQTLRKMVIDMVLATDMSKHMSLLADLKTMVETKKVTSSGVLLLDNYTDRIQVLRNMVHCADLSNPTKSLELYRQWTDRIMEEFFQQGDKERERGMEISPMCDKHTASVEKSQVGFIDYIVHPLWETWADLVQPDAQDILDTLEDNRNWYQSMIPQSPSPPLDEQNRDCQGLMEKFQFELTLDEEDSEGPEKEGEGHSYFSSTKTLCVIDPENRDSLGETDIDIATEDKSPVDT
Chain of Ubiquitin carboxyl-terminal hydrolase 1 (Homo sapiens) (O94782 whole entry, looked up): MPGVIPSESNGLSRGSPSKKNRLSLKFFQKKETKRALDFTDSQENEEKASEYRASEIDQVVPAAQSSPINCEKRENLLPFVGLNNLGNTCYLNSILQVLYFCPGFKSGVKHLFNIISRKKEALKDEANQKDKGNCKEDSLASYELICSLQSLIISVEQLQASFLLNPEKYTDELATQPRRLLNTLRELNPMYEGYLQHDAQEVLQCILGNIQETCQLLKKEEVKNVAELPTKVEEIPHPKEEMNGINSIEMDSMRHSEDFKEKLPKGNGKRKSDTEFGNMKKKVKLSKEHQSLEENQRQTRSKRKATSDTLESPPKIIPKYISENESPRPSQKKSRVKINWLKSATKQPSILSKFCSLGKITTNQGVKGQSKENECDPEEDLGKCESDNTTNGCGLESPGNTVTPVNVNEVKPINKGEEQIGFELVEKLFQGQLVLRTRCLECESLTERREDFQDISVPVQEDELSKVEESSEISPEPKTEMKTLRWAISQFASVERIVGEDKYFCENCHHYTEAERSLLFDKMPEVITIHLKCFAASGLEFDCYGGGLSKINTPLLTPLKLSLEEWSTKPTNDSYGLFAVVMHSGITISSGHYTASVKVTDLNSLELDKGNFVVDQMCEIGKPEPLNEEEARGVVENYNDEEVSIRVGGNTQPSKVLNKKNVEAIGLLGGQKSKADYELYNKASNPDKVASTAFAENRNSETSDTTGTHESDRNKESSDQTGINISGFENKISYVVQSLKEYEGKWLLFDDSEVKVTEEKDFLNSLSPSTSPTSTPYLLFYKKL
Chain of Luciferin 4-monooxygenase (Photinus pyralis) (P08659 whole entry, looked up): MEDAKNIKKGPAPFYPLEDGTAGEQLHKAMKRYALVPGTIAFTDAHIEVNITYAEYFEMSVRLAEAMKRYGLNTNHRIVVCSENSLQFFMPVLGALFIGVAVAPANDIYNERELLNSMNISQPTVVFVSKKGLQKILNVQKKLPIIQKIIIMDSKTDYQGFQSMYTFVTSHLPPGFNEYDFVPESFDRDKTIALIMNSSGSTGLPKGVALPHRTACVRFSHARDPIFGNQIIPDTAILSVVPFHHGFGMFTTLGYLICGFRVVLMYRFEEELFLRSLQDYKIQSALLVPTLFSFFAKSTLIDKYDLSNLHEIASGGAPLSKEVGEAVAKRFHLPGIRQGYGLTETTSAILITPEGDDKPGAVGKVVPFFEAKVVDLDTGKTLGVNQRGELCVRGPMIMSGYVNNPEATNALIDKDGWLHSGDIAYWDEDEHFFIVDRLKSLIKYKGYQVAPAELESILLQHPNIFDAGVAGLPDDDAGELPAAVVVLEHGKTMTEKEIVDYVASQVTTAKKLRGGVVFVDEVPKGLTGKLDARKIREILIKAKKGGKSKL
Chain of Glucocorticoid receptor (Homo sapiens) (P04150 whole entry, looked up, the tested form may be a part): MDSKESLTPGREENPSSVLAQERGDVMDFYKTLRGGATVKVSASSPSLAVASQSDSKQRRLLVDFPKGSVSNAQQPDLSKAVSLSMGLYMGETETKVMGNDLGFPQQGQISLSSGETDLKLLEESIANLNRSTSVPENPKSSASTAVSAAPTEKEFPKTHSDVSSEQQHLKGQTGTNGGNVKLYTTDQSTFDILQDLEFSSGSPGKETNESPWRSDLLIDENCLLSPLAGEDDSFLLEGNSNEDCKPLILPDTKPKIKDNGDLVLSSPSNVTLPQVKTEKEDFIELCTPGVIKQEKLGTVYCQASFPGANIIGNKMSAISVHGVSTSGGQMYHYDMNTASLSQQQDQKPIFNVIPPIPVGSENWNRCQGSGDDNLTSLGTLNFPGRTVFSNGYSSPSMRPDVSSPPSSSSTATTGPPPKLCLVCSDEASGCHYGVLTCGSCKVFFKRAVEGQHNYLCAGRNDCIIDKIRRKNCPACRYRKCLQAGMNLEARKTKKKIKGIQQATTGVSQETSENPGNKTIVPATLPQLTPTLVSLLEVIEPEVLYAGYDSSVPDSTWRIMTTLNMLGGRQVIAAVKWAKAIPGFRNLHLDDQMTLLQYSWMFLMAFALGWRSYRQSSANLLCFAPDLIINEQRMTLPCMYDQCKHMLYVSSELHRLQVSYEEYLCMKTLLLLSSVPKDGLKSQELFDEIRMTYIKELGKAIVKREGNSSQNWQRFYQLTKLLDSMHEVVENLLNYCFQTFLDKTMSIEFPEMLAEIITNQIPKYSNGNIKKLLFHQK

Question: Which results are given for CO[C@@H]1C[C@H](O[C@H]2[C@@H](C)[C@H](O[C@@H]3O[C@@H](C)C[C@@H](N(C)C)[C@@H]3OC(C)=O)[C@H](C)C[C@]3(CO3)C(=O)[C@H](C)[C@H](OC(C)=O)[C@H](C)[C@H](C)OC(=O)[C@@H]2C)O[C@H](C)[C@@H]1OC(C)=O?
Answer: outcome [1]: inactive; activity change, negative = inhibition [2]: 11.7% (inactive); outcome [3]: inactive; Potency [4]: inactive; outcome [5]: inactive; activity change, negative = inhibition [6]: -1.3% (inactive); max response [6, 12]: -6.43%; max response [6, 13]: -9.02%; Potency [7]: inactive; Potency [8]: inactive; outcome [9]: inactive; activity, negative = inhibition ([10]; parasite line A): -21.7% (inactive); activity, negative = inhibition ([10]; parasite line B): -14.9% (inactive); Potency (C2A): inactive; Potency (CP191): inactive; Potency (CP247): inactive; Potency (CP250): inactive; Potency (CP256): inactive; Potency (FAB9): inactive; Potency (JCK): inactive; Potency (PC49): inactive

Question: With C[C@H](O)Cn1cnc2c1c(=O)n(C)c(=O)n2C as the molecule, how does the outcome [1] read?
Answer: inactive

Question: What about the activity change, negative = inhibition [2] of the same molecule?
Answer: 18.8% (inactive)

Question: And the outcome [3]?
Answer: inactive

Question: What about the Potency [4] of the same molecule?
Answer: inactive

Question: What about the outcome [5] of the same molecule?
Answer: inactive

Question: And the activity change, negative = inhibition [6]?
Answer: 0.562% (inactive)

Question: And the max response [6, 12]?
Answer: -2.3%

Question: What about the max response [6, 13] of the same molecule?
Answer: -3.77%

Question: And the Potency [7]?
Answer: inactive

Question: And the Potency [8]?
Answer: inactive

Question: And the outcome [9]?
Answer: inactive

Question: And the activity, negative = inhibition ([10]; parasite line A)?
Answer: 7.57% (inactive)

Question: And the activity, negative = inhibition ([10]; parasite line B)?
Answer: -0.935% (inactive)

Question: And the Potency (C2A)?
Answer: inactive

Question: What about the Potency (CP191) of the same molecule?
Answer: inactive

Question: And the Potency (CP247)?
Answer: inactive

Question: And the Potency (CP250)?
Answer: inactive

Question: What about the Potency (CP256) of the same molecule?
Answer: inactive

Question: What about the Potency (FAB9) of the same molecule?
Answer: inactive

Question: What about the Potency (JCK) of the same molecule?
Answer: inactive

Question: And the Potency (PC49)?
Answer: inactive

Question: Which outcome [1] does the source give for COCCOC(=O)C1=C(C)NC(C)=C(C(=O)OC(C)C)[C@H]1c1cccc([N+](=O)[O-])c1 here?
Answer: inactive

Question: What about the activity change, negative = inhibition [2] of the same molecule?
Answer: -10.3% (inactive)

Question: What about the outcome [3] of the same molecule?
Answer: inactive

Question: What about the Potency [11] of the same molecule?
Answer: > 20.6 µM (inactive)

Question: What about the Potency [4] of the same molecule?
Answer: inactive

Question: And the outcome [5]?
Answer: inactive

Question: What about the activity change, negative = inhibition [6] of the same molecule?
Answer: -3.07% (inactive)

Question: And the max response [6, 12]?
Answer: -5.25%

Question: What about the max response [6, 13] of the same molecule?
Answer: -6.94%

Question: What about the Potency [7] of the same molecule?
Answer: inactive

Question: Which outcome [1] does the source give for CC1(C)S[C@@H]2[C@H](NC(=O)[C@@H](N)c3ccc(O)cc3)C(=O)N2[C@H]1C(=O)O here?
Answer: inactive

Question: And the activity change, negative = inhibition [2]?
Answer: -4.29% (inactive)

Question: What about the outcome [3] of the same molecule?
Answer: inactive

Question: What about the outcome [5] of the same molecule?
Answer: inactive

Question: What about the activity change, negative = inhibition [6] of the same molecule?
Answer: -0.615% (inactive)

Question: What about the max response [6, 12] of the same molecule?
Answer: -7.54%

Question: And the max response [6, 13]?
Answer: -10.4%

Question: And the Potency [7]?
Answer: inactive

Question: Which outcome [1] does the source give for CC(C)(CO)[C@H](O)C(=O)NCCC(=O)O here?
Answer: inactive

Question: And the activity change, negative = inhibition [2]?
Answer: 8.26% (inactive)

Question: And the outcome [3]?
Answer: inactive

Question: What about the Potency [4] of the same molecule?
Answer: inactive

Question: And the outcome [5]?
Answer: inactive

Question: What about the activity change, negative = inhibition [6] of the same molecule?
Answer: -0.81% (inactive)

Question: And the max response [6, 12]?
Answer: 7.75%

Question: What about the max response [6, 13] of the same molecule?
Answer: 6.98%

Question: For CC(C)n1c(/C=C\[C@@H](O)C[C@@H](O)CC(=O)O)c(-c2ccc(F)cc2)c2ccccc21, which outcome [1] is on record?
Answer: inactive

Question: What about the activity change, negative = inhibition [2] of the same molecule?
Answer: 6.57% (inactive)

Question: What about the outcome [3] of the same molecule?
Answer: inactive

Question: And the Potency [11]?
Answer: > 20.6 µM (inactive)

Question: And the Potency [4]?
Answer: inactive

Question: What about the outcome [5] of the same molecule?
Answer: inactive

Question: And the activity change, negative = inhibition [6]?
Answer: -2.74% (inactive)

Question: What about the max response [6, 12] of the same molecule?
Answer: -6.17%

Question: What about the max response [6, 13] of the same molecule?
Answer: -6.63%
